Activity calls are given as the source filed them.
What was measured:
[1] = test system: PRMT1 (protein arginine N-methyltransferase 1); experiment: small molecules binding arginine methyltransferase PRMT1 – biochemical, small-molecule microarray, 635 nm fluorescence, primary screen (AID 1088); settings: higher = more signal;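 further: binding of Prmt1 protein to compounds spotted on small-molecule microarray slides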
[2] = growth effects on S. cerevisiae YJM789 – YJM789 clinical isolate, OD600, 24 h, basal, primary screen (AID 1089); settings: higher = more signal, called active from +8 up or from −8 down;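 further: growth of clinical yeast isolate S. cerevisiae YJM 789 seeded 1000 cells per well; test concentration not given here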
[3] = S. pombe growth modifiers, basal conditions – strain 972, OD600, 24 h, no modulator, primary screen (AID 1090);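 further: basal condition with compound alone and no growth modifier present; test concentration not given here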; settings: S. pombe 972 growth, higher = more signal, called active from +8 up or from −8 down
[4] = budding yeast growth modifiers under rapamycin – strain BY4716, OD600, 96 h, primary screen (AID 1091); further: test concentration not given here; settings: S. cerevisiae BY4716 + rapamycin, higher = more signal, called active from +8 up or from −8 down
[5] = target: Torsin-1A-interacting protein 2 (Homo sapiens) (UniProt Q8NFQ8); experiment: small molecules binding lysate-expressed LULL1 – cell lysate, human LULL1 lysate, 635/667 nm fluorescence, primary screen (AID 1092); settings: small-molecule microarray, hLULL1 lysate binding, 635 nm fluorescence; higher = more signal;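 further: probe is lysate of COS7 cells overexpressing human LULL1; score merges per-feature 667 nm fluorescence with signal-to-noise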
[6] = optical density change of DRC41 E. coli – strain DRC41, OD650, 24 h, E. coli filamentation project, primary screen (AID 1093);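 further: MC1000 strain lacking acrAB efflux and sulA so SOS filamentation is blocked; test concentration not given here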; settings: E. coli DRC41 growth, higher = more signal, called active from +8 up or from −8 down
[7] = probe aLefty2 binding to arrayed compounds – biochemical, biotinylated probe, 635/667 nm fluorescence, primary screen (AID 1094); settings: small-molecule microarray, higher = more signal;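 further: score merges spot fluorescence near 667 nm with spot signal-to-noise ratio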
[8] = test system: Noggin (protein binding on small-molecule microarray); experiment: small molecules binding Noggin protein – biochemical, 635/667 nm fluorescence, primary screen (AID 1095); settings: 635 nm fluorescence, higher = more signal;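 further: score merges 667 nm feature fluorescence with signal to noise over triplicate slides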
[9] = target: Neurogenic locus notch homolog protein 3 (Homo sapiens) (UniProt Q9UM47); experiment: small molecules binding NOTCH3 protein – biochemical, 635/667 nm fluorescence, primary screen (AID 1096); settings: small-molecule microarray, 635 nm fluorescence, higher = more signal
[10] = probe aEGFR binding to arrayed compounds – biochemical, biotinylated probe, 635/667 nm fluorescence, primary screen (AID 1097); settings: small-molecule microarray, higher = more signal;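 further: probe is a biotinylated anti-EGFR antibody binding compounds printed on slides; score combines fluorescence near 667 nm and signal to noise of each spot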
[11] = test system: Plasmodium falciparum Sir2 (PF13_0152, Sir2A); experiment: Plasmodium falciparum Sir2A binding compounds – biochemical, small-molecule microarray, 635 nm fluorescence, primary screen (AID 1098); settings: fluorescence 635 nm, higher = more signal;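 further: score merges spot fluorescence intensity with its signal-to-noise ratio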
[12] = probe aDKK1 binding to arrayed compounds – biochemical, biotinylated probe, 635/667 nm fluorescence, primary screen (AID 1099); settings: small-molecule microarray, higher = more signal;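 further: score merges 667nm spot fluorescence with signal to noise across triplicate slides; reference of the scale not given here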
[13] = probe aCHRDL2 binding to arrayed compounds – biochemical, biotinylated probe, 635/667 nm fluorescence, primary screen (AID 1100); settings: small-molecule microarray, higher = more signal
[14] = change in splice reporter luminescence, either direction, cell-based, HEK293, spliceosome inhibition project, primary screen (AID 1101); settings: HEK293 splicing luciferase reporter, 24 h, higher = more signal, called active from +8 up or from −8 down;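 further: HEK293 cells carrying a splicing-competent luciferase reporter gene; test concentration not given here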
[15] = target: Fibroblast growth factor 10 (Homo sapiens) (UniProt O15520); experiment: compounds binding fibroblast growth factor 10 – biochemical, small-molecule microarray, 635 nm fluorescence, primary screen (AID 1102); settings: FGF10 binding, fluorescence 635 nm, higher = more signal
[16] = test system: glycogen synthase kinase-3 (GSK3A per assay name; protocol says GSK3B); experiment: compounds binding glycogen synthase kinase-3 – biochemical, small-molecule microarray, 635 nm fluorescence, GSK3A, primary screen (AID 1103); settings: fluorescence 635 nm, higher = more signal; further: the record names both GSK3A and GSK3B
[17] = target: Epidermal growth factor receptor (Homo sapiens) (UniProt P00533); experiment: compounds binding epidermal growth factor receptor – biochemical, small-molecule microarray, 635 nm fluorescence, primary screen (AID 1104); settings: EGFR binding, higher = more signal;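 further: score merges 667 nm emission intensity with spot signal to noise over triplicate slides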
[18] = target: Follistatin-related protein 3 (Homo sapiens) (UniProt O95633); experiment: compounds binding follistatin-related protein 3 – biochemical, small-molecule microarray, 635 nm fluorescence, primary screen (AID 1105); settings: FSTL3 binding, higher = more signal;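 further: score merges emission near 667 nm and signal to noise per printed spot across three slides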
[19] = target: Dickkopf-related protein 1 (Homo sapiens) (UniProt O94907); experiment: small molecules binding DKK1 protein – biochemical, small-molecule microarray, 635 nm fluorescence scan, primary screen (AID 1106); settings: higher = more signal;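 further: score merges emission near 667 nm with signal to noise over three replicate slides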
[20] = test system: Inhibin beta A chain (activin A); experiment: small molecules binding activin A – biochemical, small-molecule microarray, 635 nm fluorescence scan, primary screen (AID 1107); settings: INHBA, higher = more signal;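 further: mouse activin A protein probed at 4.33 µg/mL on printed slides; score merges bound-protein fluorescence near 667 nm with spot signal-to-noise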

Follistatin-related protein 3 (Homo sapiens), sequence (O95633 whole entry, looked up): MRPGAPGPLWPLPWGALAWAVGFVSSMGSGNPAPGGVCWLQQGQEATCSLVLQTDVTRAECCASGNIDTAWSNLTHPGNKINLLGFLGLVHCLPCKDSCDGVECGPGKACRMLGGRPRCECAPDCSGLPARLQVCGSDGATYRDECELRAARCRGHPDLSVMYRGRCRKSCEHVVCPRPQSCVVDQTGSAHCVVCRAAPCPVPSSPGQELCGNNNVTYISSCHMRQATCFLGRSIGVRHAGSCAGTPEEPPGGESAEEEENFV
Fibroblast growth factor 10 (Homo sapiens), sequence (O15520 whole entry, looked up): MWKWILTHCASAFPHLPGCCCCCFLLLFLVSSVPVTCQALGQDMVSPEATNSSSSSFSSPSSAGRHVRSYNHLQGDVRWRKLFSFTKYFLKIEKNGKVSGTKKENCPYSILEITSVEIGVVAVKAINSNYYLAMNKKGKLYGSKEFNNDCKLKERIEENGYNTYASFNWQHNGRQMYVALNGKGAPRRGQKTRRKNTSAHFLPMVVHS
Dickkopf-related protein 1 (Homo sapiens), sequence (O94907 whole entry, looked up): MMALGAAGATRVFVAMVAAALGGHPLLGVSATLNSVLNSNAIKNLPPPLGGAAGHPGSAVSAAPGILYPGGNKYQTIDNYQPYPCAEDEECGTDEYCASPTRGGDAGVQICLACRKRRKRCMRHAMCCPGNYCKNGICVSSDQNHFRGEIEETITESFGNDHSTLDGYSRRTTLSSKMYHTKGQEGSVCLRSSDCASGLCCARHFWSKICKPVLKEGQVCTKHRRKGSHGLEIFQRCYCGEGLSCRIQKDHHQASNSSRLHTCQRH
Neurogenic locus notch homolog protein 3 (Homo sapiens), sequence (Q9UM47 whole entry, looked up): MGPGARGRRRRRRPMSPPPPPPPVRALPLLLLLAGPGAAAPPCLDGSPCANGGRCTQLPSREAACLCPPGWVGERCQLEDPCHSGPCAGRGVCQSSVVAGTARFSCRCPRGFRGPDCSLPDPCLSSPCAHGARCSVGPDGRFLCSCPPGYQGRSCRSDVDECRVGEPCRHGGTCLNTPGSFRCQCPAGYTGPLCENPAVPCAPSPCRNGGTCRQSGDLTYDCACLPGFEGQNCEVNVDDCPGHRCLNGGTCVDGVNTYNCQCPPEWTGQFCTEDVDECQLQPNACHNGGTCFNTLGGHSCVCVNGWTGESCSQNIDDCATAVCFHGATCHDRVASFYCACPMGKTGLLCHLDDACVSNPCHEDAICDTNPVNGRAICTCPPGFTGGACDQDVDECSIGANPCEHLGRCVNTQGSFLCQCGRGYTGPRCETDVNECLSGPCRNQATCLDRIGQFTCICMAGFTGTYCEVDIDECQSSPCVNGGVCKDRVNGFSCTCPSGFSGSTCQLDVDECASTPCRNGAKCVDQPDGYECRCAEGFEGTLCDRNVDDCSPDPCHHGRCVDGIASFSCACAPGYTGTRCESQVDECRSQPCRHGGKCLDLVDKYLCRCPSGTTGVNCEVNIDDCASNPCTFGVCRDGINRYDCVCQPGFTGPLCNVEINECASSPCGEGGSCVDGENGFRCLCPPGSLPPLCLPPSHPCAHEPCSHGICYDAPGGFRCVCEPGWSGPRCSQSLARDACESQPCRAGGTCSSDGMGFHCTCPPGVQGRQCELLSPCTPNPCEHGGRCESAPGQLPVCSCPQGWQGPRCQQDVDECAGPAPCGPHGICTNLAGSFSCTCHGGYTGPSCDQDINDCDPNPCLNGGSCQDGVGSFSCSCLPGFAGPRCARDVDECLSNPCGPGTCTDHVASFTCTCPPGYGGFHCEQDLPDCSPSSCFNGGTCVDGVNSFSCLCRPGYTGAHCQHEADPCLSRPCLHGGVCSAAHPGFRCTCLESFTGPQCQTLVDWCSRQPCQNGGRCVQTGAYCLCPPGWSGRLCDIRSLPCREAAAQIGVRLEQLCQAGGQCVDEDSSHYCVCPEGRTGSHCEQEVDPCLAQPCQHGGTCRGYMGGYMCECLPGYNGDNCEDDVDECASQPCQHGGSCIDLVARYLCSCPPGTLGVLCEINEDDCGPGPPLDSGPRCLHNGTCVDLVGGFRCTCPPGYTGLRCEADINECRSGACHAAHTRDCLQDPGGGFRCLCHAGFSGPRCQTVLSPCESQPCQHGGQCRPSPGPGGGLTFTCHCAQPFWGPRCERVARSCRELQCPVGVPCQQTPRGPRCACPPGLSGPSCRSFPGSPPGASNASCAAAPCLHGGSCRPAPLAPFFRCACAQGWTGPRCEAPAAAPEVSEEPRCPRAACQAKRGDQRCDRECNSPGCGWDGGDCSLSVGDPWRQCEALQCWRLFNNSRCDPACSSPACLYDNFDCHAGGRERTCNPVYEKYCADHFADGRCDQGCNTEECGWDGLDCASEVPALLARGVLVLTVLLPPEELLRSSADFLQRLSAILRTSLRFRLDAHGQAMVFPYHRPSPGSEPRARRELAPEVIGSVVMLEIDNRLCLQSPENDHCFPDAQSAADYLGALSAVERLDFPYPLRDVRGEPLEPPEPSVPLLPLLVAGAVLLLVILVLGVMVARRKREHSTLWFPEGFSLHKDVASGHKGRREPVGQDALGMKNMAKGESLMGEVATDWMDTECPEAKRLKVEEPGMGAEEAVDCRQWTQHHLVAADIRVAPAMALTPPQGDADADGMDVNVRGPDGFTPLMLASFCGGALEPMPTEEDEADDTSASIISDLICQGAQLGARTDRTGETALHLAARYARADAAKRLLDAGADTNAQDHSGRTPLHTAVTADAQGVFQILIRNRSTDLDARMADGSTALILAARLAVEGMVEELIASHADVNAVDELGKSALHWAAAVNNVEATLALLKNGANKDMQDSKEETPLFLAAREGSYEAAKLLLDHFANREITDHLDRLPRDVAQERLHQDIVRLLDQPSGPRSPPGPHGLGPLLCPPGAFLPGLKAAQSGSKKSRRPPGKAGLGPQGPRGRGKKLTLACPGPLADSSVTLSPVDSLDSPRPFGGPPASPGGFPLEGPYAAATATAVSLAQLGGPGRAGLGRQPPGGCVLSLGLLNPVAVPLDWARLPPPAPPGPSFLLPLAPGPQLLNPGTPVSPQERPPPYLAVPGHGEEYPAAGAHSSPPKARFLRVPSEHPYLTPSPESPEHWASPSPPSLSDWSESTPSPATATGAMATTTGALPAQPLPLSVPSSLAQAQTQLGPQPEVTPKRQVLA
Torsin-1A-interacting protein 2 (Homo sapiens), sequence (Q8NFQ8 whole entry, looked up): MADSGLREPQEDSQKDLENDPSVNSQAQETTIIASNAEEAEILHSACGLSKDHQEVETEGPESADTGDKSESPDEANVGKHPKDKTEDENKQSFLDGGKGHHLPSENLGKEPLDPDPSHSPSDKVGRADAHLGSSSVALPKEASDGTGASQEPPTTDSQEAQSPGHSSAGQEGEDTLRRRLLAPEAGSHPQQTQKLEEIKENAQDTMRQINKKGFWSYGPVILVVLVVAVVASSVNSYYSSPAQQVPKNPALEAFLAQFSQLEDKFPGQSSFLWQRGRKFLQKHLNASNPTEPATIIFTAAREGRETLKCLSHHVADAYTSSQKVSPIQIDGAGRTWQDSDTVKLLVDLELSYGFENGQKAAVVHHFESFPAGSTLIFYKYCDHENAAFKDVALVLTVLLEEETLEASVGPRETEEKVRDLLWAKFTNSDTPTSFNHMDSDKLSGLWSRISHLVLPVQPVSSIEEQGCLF
Epidermal growth factor receptor (Homo sapiens), sequence (P00533 whole entry, looked up): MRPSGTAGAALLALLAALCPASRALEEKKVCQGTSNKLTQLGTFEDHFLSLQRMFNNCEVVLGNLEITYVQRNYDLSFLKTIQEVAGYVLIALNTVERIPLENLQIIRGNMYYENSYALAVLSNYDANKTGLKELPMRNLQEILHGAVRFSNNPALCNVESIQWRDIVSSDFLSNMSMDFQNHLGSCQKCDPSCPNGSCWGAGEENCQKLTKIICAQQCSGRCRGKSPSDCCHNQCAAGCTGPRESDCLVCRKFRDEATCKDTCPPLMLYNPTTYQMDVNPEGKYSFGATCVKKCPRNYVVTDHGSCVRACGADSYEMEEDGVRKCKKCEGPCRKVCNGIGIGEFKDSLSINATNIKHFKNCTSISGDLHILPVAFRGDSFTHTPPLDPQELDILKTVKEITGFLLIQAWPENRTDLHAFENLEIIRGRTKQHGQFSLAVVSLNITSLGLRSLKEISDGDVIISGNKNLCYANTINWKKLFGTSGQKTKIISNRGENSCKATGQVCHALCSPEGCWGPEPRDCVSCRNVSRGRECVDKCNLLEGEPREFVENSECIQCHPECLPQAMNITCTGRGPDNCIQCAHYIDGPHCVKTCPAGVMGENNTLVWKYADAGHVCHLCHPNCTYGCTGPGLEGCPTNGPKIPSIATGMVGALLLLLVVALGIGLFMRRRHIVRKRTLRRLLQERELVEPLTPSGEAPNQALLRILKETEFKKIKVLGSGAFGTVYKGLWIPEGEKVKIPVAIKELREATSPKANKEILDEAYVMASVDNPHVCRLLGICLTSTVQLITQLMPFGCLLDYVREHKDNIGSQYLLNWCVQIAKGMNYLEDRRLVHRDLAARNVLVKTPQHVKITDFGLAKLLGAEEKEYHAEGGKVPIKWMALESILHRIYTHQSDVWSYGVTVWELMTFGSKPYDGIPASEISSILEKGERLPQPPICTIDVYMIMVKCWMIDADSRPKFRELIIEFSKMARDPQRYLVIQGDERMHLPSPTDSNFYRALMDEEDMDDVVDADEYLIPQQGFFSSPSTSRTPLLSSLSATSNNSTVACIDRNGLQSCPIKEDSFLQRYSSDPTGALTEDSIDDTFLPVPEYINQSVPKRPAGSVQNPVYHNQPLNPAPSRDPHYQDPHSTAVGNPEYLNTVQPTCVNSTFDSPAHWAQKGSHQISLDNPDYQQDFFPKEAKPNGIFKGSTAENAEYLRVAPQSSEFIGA

Row | SMILES | composite z-score [1] | z-score [2] | z-score [3] | z-score [4] | composite z-score [5] | z-score [6] | composite z-score [7] | composite z-score [8] | composite z-score [9] | composite z-score [10] | composite z-score [11] | composite z-score [12] | composite z-score [13] | z-score [14] | composite z-score [15] | composite z-score [16] | composite z-score [17] | composite z-score [18] | composite z-score [19] | composite z-score [20]
1 | COC(=O)[C@@]1(Cc2ccccc2)[C@H]2c3cc(C(=O)N(C)C)n(CCn4cc([N+](=O)[O-])nc4C)c3C[C@H]2CN1C(=O)c1ccccc1 | 1.13 | -1.54 (inactive) | 0.69 (inactive) | 0.253 (inactive) | 3.63 | -0.592 (inactive) | 0.16 | 0.0356 | 1.03 | -0.0088 | 1.72 | -0.262 | 0.436 | -0.106 (inactive) | 0.937 | 0.793 | 0.355 | 0.444 | 0.0356 | 0.581
2 | CC(C)C[C@@H]1NC(=O)[C@@]23C(=O)N[C@@H](Cc4ccccc4)C2[C@H](C)[C@@]2(C)O[C@H]2C3/C=C/C/C=C\CNC(=O)[C@@H](C)NC1=O (stereo not given in full) | 0.5 | -0.939 (inactive) | -1.17 (inactive) | -1.35 (inactive) | -0.408 | 0.624 (inactive) | -0.178 | 0.33 | 0.195 | -0.131 | 1.72 | -0.416 | -0.601 | -1.34 (inactive) | -0.052 | -0.608 | 0.401 | 0.331 | 0.431 | 1.27
3 | COCCOC(=O)N1C(=O)[C@@]2(c3cc(C#CCCO)ccc31)[C@H](c1ccccc1OCCO)N1[C@H](c3ccccc3)[C@H](c3ccccc3)OC(=O)[C@H]1[C@@H]2C(=O)N1CCCCCCC1 | 1.54 | 1.76 (inactive) | 0.11 (inactive) | 2.88 (inactive) | 3.57 | 1.06 (inactive) | 1.39 | 1.86 | 1.05 | 0.837 | 1.69 | 2.28 | 1.36 | -0.532 (inactive) | 0.743 | 1.08 | 0.965 | 1.53 | 1.31 | 1.6
4 | O=C1[C@@]23C=C(Br)[C@H](C[C@@H]2COC3)[C@@]12CO2 | -0.186 | 0.108 (inactive) | -1.34 (inactive) | 0.0993 (inactive) | -0.498 | -1.39 (inactive) | -0.124 | 0.648 | 0.574 | -0.184 | 0.35 | -0.419 | -0.555 | 0.536 (inactive) | 0.266 | 0.638 | 0.566 | 0.514 | 0.449 | 0.262
5 | COc1cc(C(O)C2C=CC3C(=O)N(Cc4ccccc4)C(=O)C3N2n2cnnc2)cc(OC)c1OC (stereo not given) | 0.932 | -1.3 (inactive) | -0.519 (inactive) | -1.22 (inactive) | 1.36 | 0.582 (inactive) | 0.327 | -0.127 | 0.626 | 0.298 | 0.146 | 0.71 | 0.865 | -0.696 (inactive) | 0.571 | 0.389 | 0.489 | 0.16 | 0.134 | 1.23
6 | CCOC(=O)C1=C[C@@H](C(C)(C)C)N(S(=O)(=O)c2ccc(C)cc2)[C@H]1c1ccccc1 | 1.22 | 0.826 (inactive) | 1.27 (inactive) | 1.41 (inactive) | 0.928 | -0.0247 (inactive) | 0.0194 | 0.576 | 1.07 | 0.124 | 0.104 | 1.44 | 1.22 | 1.07 (inactive) | 0.982 | 1.29 | 0.591 | 1.26 | 0.743 | 0.556
7 | CCOC(=O)C1=CCC(c2ccco2)N(S(=O)(=O)c2ccc(C)cc2)C1 (stereo not given) | 1.08 | -0.949 (inactive) | -0.0107 (inactive) | -0.013 (inactive) | 2.62 | 0.322 (inactive) | 0.18 | 0.637 | 1.08 | 0.0357 | 1.04 | 0.363 | -0.0042 | 0.0407 (inactive) | 1.12 | 1.3 | 0.422 | 1.22 | 0.49 | 1.35
8 | CCOC(=O)C1=C[C@@H](C(C)(C)C)N(S(=O)(=O)c2ccc(C)cc2)[C@H]1c1cccc(Cl)c1 | 1.4 | 1.74 (inactive) | 2.35 (inactive) | 3.04 (inactive) | 2.81 | -0.695 (inactive) | 0.195 | 1.04 | 1.08 | 0.301 | 0.758 | 0.821 | 0.182 | -0.517 (inactive) | 0.907 | 1.31 | 0.427 | 1.36 | 0.0675 | -0.213
9 | CN(C)CCCC[C@@H]1NC(=O)[C@@H]2C[C@H](C(=O)O)[C@H](c3cccc(OCCO)c3)N2C1=O | 0.212 | 0.15 (inactive) | -0.595 (inactive) | -0.273 (inactive) | 1.31 | 0.802 (inactive) | -0.036 | -0.0355 | -0.0905 | -0.203 | 1.25 | -0.336 | -0.165 | 0.0013 (inactive) | -0.376 | -0.461 | -0.277 | -0.306 | 0.333 | -0.7
10 | COC(=O)[C@@]1(Cc2ccccc2CN=[N+]=[N-])N=C(c2ccc(OCCCO)cc2)O[C@H]1c1ccccc1 | 1.45 | 0.682 (inactive) | -2.11 (inactive) | 35.9 (active) | 1.94 | 0.77 (inactive) | 0.547 | 0.151 | 0.107 | 0.0209 | 1.13 | 0.789 | 0.966 | 0.31 (inactive) | -0.438 | -0.0487 | -0.0819 | -0.153 | -0.459 | 1.13
